Measured values reported in the supplement of paper PMC3334620.
In all, about 33,000 sequences were measured (“E-score (-0.5 to 0.5)”: median about -0.015, highest 2% from about 0.3 on). The entries come from a sample that favours the highest values as a whole.

Target: T1, Abf1 (UniProt P14164)
T1 sequence: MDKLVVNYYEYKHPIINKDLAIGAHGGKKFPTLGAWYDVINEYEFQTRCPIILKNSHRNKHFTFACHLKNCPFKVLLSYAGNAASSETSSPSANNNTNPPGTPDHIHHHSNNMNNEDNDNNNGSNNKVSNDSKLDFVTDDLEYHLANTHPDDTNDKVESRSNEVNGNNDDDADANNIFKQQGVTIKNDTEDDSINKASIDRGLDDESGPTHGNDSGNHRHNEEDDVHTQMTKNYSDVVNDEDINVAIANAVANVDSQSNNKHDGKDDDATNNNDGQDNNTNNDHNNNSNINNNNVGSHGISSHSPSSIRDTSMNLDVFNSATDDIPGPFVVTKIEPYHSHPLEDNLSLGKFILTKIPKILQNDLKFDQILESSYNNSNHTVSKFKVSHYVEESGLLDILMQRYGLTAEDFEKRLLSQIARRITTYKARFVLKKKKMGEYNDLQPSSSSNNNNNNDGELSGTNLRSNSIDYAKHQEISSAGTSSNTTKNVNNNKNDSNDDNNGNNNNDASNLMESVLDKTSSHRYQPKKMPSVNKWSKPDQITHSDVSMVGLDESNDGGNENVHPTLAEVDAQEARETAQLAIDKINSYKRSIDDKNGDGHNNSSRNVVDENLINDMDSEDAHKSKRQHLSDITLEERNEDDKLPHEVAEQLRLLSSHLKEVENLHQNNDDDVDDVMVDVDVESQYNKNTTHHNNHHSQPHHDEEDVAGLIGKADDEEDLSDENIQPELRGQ
Test: PBM E-score (8-mer binding enrichment) (E-score (-0.5 to 0.5)); higher = stronger / more preferred TF binding
Details: protein concentration: 200 nM; construct: GST-full length
Outline: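 Detection of bound protein used fluorescent anti-GST, with scans normalised by masliner. The proteins were GST-tagged yeast transcription factors applied at about 100-200 nM to universal all-10-mer Agilent arrays made double-stranded by primer extension. Each ungapped eight-base word, pooled with its reverse complement, was scored with an E-score from the Universal PBM Analysis Suite.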

Row | Sequence | PBM E-score
1 | ATAATGAT | 0.344
2 | CTGGGCAA | -0.172
3 | CATATACC | -0.0104
4 | GATATCAC | 0.414
5 | TTCGGAAA | -0.148
6 | GCGTATAA | 0.154
7 | ATGAGTCA | 0.0874
8 | GTCACGAC | 0.261
9 | TCCGTAAA | 0.145
10 | AGTGTAAA | -0.00367
11 | CACCGTAC | 0.385
12 | GTGAGGTA | -0.0243
13 | ACATCACA | 0.183
14 | ATGCCACC | -0.148
15 | TACGCGCA | 0.0188
16 | ATACGGCA | 0.376
17 | AGTGACTC | 0.149
18 | ACCGTGCC | 0.0366
19 | CTGTGAAC | 0.0459
20 | GATACGAA | 0.309
21 | AGACAGTG | -0.0919
22 | AGCGCCAG | -0.0266
23 | TGGTGACA | 0.357
24 | ATCAGGGC | -0.198
25 | AACGGACT | -0.0919

Row | Sequence | PBM E-score
26 | TCAGTCCA | -0.171
27 | AATCCAGG | 0.0662
28 | GTATGTCA | 0.394
29 | ATAATCCG | -0.0846
30 | CAGTCCAA | -0.177
31 | ACGGGCGA | -0.00147
32 | ATATATCC | 0.171
33 | AAATATCG | 0.271
34 | CAGTACCC | -0.0706
35 | GACAGACA | 0.119
36 | GCGAGTGA | 0.137
37 | CGTGATCA | 0.379
38 | CGGTGACC | 0.0798
39 | CGGCATAG | 0.0597
40 | AGACTTTG | 0.0104
41 | AATCATGA | 0.274
42 | GGCGTCAA | -0.206
43 | GAATGCCC | -0.0158
44 | GATAGAAC | 0.0502
45 | ACGCGGGC | -0.0155
46 | TCGATCGA | -0.141
47 | GTATATAA | 0.286
48 | ATGTTCTG | 0.093
49 | TCGACGCA | 0.113
50 | TCTTGTAA | 0.0644

Row | Sequence | PBM E-score
51 | ACCCTCGA | -0.17
52 | GCATCACC | -0.101
53 | AATCGTCA | 0.334
54 | ATTTCGTC | 0.229
55 | ATATGGTG | 0.0579
56 | CCCAGAAC | -0.144
57 | CAATGCCC | -0.0566
58 | CCCGGCCA | -0.267
59 | GATGGAGA | -0.00795
60 | CTGACGAA | 0.239
61 | CCTGGAAC | -0.0203
62 | AGGACGAC | 0.12
63 | AAGTCACA | 0.125
64 | AATACGGC | 0.32
65 | ATGTTCGC | 0.00598
66 | AGTTCGTG | 0.326
67 | ACGTACCA | 0.0604
68 | ATATCATC | 0.408
69 | GTCCGGTA | 0.00344
70 | GCGTACGA | 0.317
71 | GGTGATGA | 0.34
72 | CAGCTTCG | 0.0552
73 | ACACGAAG | 0.269
74 | ATCGTAAA | 0.234
75 | AACCGTCC | -0.0986

Row | Sequence | PBM E-score
76 | ATTACGGA | 0.303
77 | CTTCAGAA | -0.179
78 | ATTGACGG | 0.211
79 | ATCGACTA | 0.029
80 | ACATTAGA | 0.0369
81 | ATCATCGC | 0.301
82 | ATTATCAG | 0.0821
83 | GGATAACA | 0.0228
84 | CATACGGA | 0.295
85 | GAATGGAC | 0.0322
86 | ATACGGAG | 0.0972
87 | CGGCCCGC | -0.121
88 | AGATCACA | 0.138
89 | GCTGACAC | 0.0512
90 | ATTTTCCG | 0.1
91 | GCGTGCAC | -0.0221
92 | ACTCTGTG | -0.0599
93 | CGTCACTC | 0.173
94 | AAACGATT | 0.292
95 | AGTGGCAG | -0.0869
96 | CCGCGAGA | -0.0337
97 | ACGCCAGA | -0.081
98 | AATGCCTA | -0.212
99 | CTTTATCC | -0.0621
100 | ACGGGTGA | 0.32

Row | Sequence | PBM E-score
101 | ACGTACGA | 0.335
102 | AGACGAAA | 0.296
103 | AACAGAGC | -0.0439
104 | GATCCTAA | 0.0497
105 | AGTACAAA | 0.101
106 | ATAGGCTC | -0.0801
107 | ACTTCAGC | -0.124
108 | GGTCATAC | -0.0499
109 | ATCGTCGG | 0.218
110 | AGTCGAAT | -0.178
111 | GTTCTTAA | 0.124
112 | CCGAGTTA | 0.0322
113 | CCGTATAA | 0.418
114 | ATATCATA | 0.33
115 | GCCGTTGA | 0.173
116 | ACGAACAA | 0.331
117 | AACTCTAT | -0.096
118 | ATTTATTA | 0.309
119 | CTATATAC | 0.364
120 | AATGGGTG | -0.0386
121 | ACGTGCAA | 0.21
122 | GACGACGA | 0.251
123 | ACTGCACG | -0.0217
124 | TAGCGAAA | -0.00307
125 | CGCCTGAG | -0.0541

Row | Sequence | PBM E-score
126 | ATAATTAC | 0.261
127 | CTCGTCAA | 0.0916
128 | CATGGCGG | -0.0941
129 | ACTGACAA | 0.129
130 | GACCCTAA | 0.012
131 | GGCGATCA | -0.0321
132 | ACGAAGAC | 0.308
133 | GTCGTATA | 0.402
134 | CACGACGC | 0.172
135 | CTTTCGTC | 0.191
136 | GTGCACGA | 0.187
137 | CCTTGGTC | -0.302
138 | AAATGACG | 0.187
139 | ATGACACC | 0.187
140 | TATCACCA | 0.364
141 | GAAATTCC | -0.102
142 | TCGTAAGA | 0.154
143 | CGTAATAG | 0.112
144 | CAGTCGAC | 0.137
145 | AATAACGG | 0.126
146 | AAACGATC | 0.286
147 | ACAGCTAA | -0.159
148 | AATAAGCG | -0.0622
149 | ACGAACGC | 0.214
150 | ATCATACG | 0.315

Row | Sequence | PBM E-score
151 | CCTCGAGA | -0.0603
152 | GGGTGAAA | 0.0485
153 | AGGTCCAC | -0.0594
154 | GTTCACGA | 0.3
155 | GACGGCGA | 0.0475
156 | CGACATTA | 0.317
157 | GGTAGCTA | -0.16
158 | CGAGGATC | 0.101
159 | CACGATCG | 0.339
160 | AGCACTTG | -0.314
161 | AAAGTGCG | -0.105
162 | CTAGTGAG | -0.0339
163 | GGGCGCGA | 0.0618
164 | AGGTACGA | 0.0832
165 | CGATTGGA | -0.00974
166 | CATTTGAG | 0.0534
167 | CCGTGACG | 0.198
168 | CCCAAAGG | -0.158
169 | ATGGACTC | -0.134
170 | ACTATCAT | 0.184
171 | ACCGCTGA | -0.057
172 | ACTGATAA | 0.126
